Measured values published in PubChem BioAssay (NCATS).
Several values for one entry are separate records, joined by “and”; a condition that tells them apart may be missing. Equal entries are not always repeated. Records with an inconclusive call do not appear. Entries that show only a call come without a potency. Activity calls are given as the source filed them. Calls follow the shape of the dose curve; as a rule, active = well fitted curve in the direction sought with a large enough effect; inconclusive = small, poorly fitted or top-dose-only effect, or another doubt; inactive = no such curve, though single readings can be large; an effect the other way counts as inactive or inconclusive.

Columns and labels:
[1] = qHTS of pediatric cancer cell lines to identify multiple opportunities for drug repurposing: Confirmatory screen for NB1643 cells (AID 1347109); also: nearly all actives have a fitted effect of over 45% in size
Method in brief: (§1)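 Cells (500-1,000/well) in growth media were settled 5 h at 37 degrees C, then given compounds for 48 h. Viability was read as CellTiter-Glo luminescence. Primary runs used MIPE at 11 points (0.78 nM-46 µM) and NPC at 8 points (0.59 nM-46 µM); follow-ups used 11 points.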

[2] = qHTS of pediatric cancer cell lines to identify multiple opportunities for drug repurposing: Confirmatory screen for BT-12 cells (AID 1347112); also: nearly all actives have a fitted effect of over 55% in size; also: potency is read from the fitted curve at half-maximal effect
Method in brief: as §1

[3] = qHTS of pediatric cancer cell lines to identify multiple opportunities for drug repurposing: Confirmatory screen for MG 63 (6-TG R) cells (AID 1347119); also: nearly all actives have a fitted effect of over 55% in size
Method in brief: as §1

[4] = qHTS of pediatric cancer cell lines to identify multiple opportunities for drug repurposing: Confirmatory screen for SK-N-MC cells (AID 1347111);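 also: potency is read from the fitted curve at half-maximal effect; cells exposed to compound for 48 h before the readout; nearly all actives have a fitted effect of over 70% in size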
Method in brief: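 Metabolically active cells were quantified by ATP-dependent luminescence (CellTiter-Glo, 15 min at room temperature) following 48 h treatment. Cells had been plated at 500-1,000 per well and settled for 5 h beforehand.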

CCCCCCCCC(=O)NCc1ccc(O)c(OC)c1
Potency [1]: inactive | Potency [2]: inactive | Potency [3]: inactive

C[C@@H]1C[C@@H]([C@H](O)CC2CC(=O)NC(=O)C2)C(=O)[C@@H](C)C1
Potency [4]: 928 nM (active) and 1.31 µM (active) | Potency [2]: 2.93 µM (active)
